AGP1-GFP MLPCN: yeast TOR pathway AGP1-GFP modulation. S. cerevisiae AGP1-GFP multiplex flow cytometry, 3 h; GFP as percent of DMSO wells. GFP response vs DMSO, % at 10 µM. 320,000 compounds, 0.02% hits;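 active = GFP response relative to DMSO above a set limit, near screen average plus 3 SD, cut at about 150% in these data; inconclusive = fewer than 70 cells counted for the yeast strain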;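 also: median GFP channel fluorescence of the gated AGP1 strain per well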
RPL19A TOR yeast: modulators of TOR pathway RPL19A-GFP in S. cerevisiae. S. cerevisiae RPL19A-GFP strain, flow cytometry, 3 h; active compounds read low. percent response vs DMSO, % at 10 µM. 330,000 compounds, 0.3% hits. AID 2025;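 active = percent response vs DMSO below 50%; inconclusive = fewer than 70 events counted for the yeast strain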;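 also: median channel GFP fluorescence of the barcoded RPL19A-GFP strain; ratio of sample median GFP to plate DMSO average so 100% = DMSO; lower means less RPL19A-GFP as with rapamycin TOR inhibition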
LAP4-GFP MLPCN: modulators of TOR pathway LAP4-GFP in S. cerevisiae; S. cerevisiae LAP4-GFP multiplex, flow cytometry GFP, 3 h; median GFP as percent of DMSO wells; GFP response vs DMSO, % at 10 µM; 320,000 compounds, 0.34% hits; AID 2023;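 active = GFP response vs DMSO above a set limit, about the screen mean plus 3 SD, cut at about 150% in these data; inconclusive = under 70 cell events counted for the yeast strain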
CIT2 TOR yeast: yeast TOR pathway CIT2-GFP modulation | S. cerevisiae CIT2-GFP strain, flow cytometry, 3 h; 100 means same as DMSO wells | GFP response vs DMSO, % at 10 µM | 320,000 compounds, 0.065% hits | AID 2029;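 active = GFP response relative to DMSO above a set limit, near the screen mean plus 3 SD, cut at about 150% in these data; inconclusive = Fewer than 70 cells measured for a yeast strain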;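 also: ratio of well median GFP fluorescence to mean of DMSO wells on the plate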
MEP2 TOR yeast: modulators of TOR pathway MEP2-GFP in S. cerevisiae; S. cerevisiae MEP2-GFP strain, flow cytometry GFP, 3 h; 100% = DMSO control level; GFP response vs DMSO, % at 10 µM; 330,000 compounds, 0.51% hits; AID 2016;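 active = GFP response versus DMSO above a set limit, roughly screen mean plus 3 SD, cut at about 180% in these data; inconclusive = fewer than 70 cells counted for a yeast strain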;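 also: median GFP fluorescence of the barcode-gated MEP2-GFP cells per well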
VLA-4 inh: inhibition in a human VLA-4 binding assay; 330,000 compounds, 0.2% hits; P13612; VLA-4 expressing cells, ligand binding flow cytometry; inhibition, % (about 7 µM as worked out from the volumes in the protocol); AID 2557; in the data active = inhibition above about 50%
Active calls of the source: *; ? = inconclusive; . = not tested or not shown; [ ] = remark or other dose. Most compounds without a hit are left out; they make up all but 1.1% or so of the library.

SMILES | AGP1-GFP MLPCN | RPL19A TOR yeast | LAP4-GFP MLPCN | CIT2 TOR yeast | MEP2 TOR yeast | VLA-4 inh
COCCN(C(=O)COC(=O)c1ccc(Cl)nc1)c1c(N)n(Cc2ccccc2)c(=O)[nH]c1=O | 105 | 100 | 109 | 100 | 96 | 7
COc1cccc(-c2nc(NCc3cccnc3)c3ccccc3n2)c1O | 42 | 31*[may fluoresce violet] | 80 | ? | 561*[may fluoresce violet] | 8
CC(C)n1cnc2cc(NCc3nc4ccccc4n3C)ccc21 | ? | 40*[may fluoresce violet] | 55 | ? | 145 | 0
CN1CCCC1CCNc1ccc2c(=O)c3ccccc3oc2c1 (stereo not drawn) | 37 | 44*[may fluoresce violet] | 99 | ? | 342*[may fluoresce violet] | 30
N#CC(C(=O)NCc1ccccc1)c1nc2ccccc2nc1N1CCCC1 (stereo not drawn) | 96 | 104 | 132 | 123 | 218* | -11
Cc1oc(-c2ccccc2F)nc1CN1CCC(C(=O)NCc2ccco2)CC1 | 19 | 59 | 90 | ? | 202*[may fluoresce violet] | 19
O=C(Nc1ccccc1N1CCOCC1)c1ccccc1[N+](=O)[O-] | ? | 19*[may fluoresce violet] | ? | ? | ? | -14
Cc1ccc(NC(=O)c2nc[nH]c2C(=O)NCC(=O)OC(C)(C)C)cc1 | 90 | 103 | 108 | 93 | 96 | 4
Cc1ccc(NC(=S)c2nc3ccccc3[nH]2)cc1 | 91 | 95 | 170* | 98 | 99 | 8
CCCCNC(=O)CCC(=O)Nc1ccc2nc(N3CCOCC3)cc(C)c2c1 | 99 | 95 | 97 | 91 | 98 | 8
CC(C)Cc1nnc(NC(=O)C2CCN(C(=O)c3ccc(F)cc3)CC2)s1 | 107 | 96 | 93 | 91 | 90 | 4
CC(=O)Oc1ccc2c(=O)oc(-c3ccccc3)nc2c1 | ? | 44*[may fluoresce violet] | 76 | ? | 190*[may fluoresce violet] | 3
Cc1ccc2nc3n(c(=O)c2c1)-c1ccc(Cl)cc1C(=O)NC3CC(C)C (stereo not drawn) | 99 | 101 | 98 | 100 | 96 | 7
O=C(Nc1nc(-c2ccc(S(=O)(=O)N3CCCCCC3)cc2)cs1)c1cccs1 | 22 | 71 | 89 | ? | 212*[may fluoresce violet] | -6
CC(=O)NC(Cc1cccc(F)c1)C(=O)NC1CCN(c2ncccc2[N+](=O)[O-])CC1 (stereo not drawn) | 95 | 95 | 91 | 91 | 96 | 57*
Cc1[nH]c(=O)[nH]c1C(=O)CCCCC(=O)O | 93 | 95 | 98 | 97 | 103 | -2
NC(=O)C1CCCN(C(=O)c2ccc(Cl)cc2)C1 (stereo not drawn) | 105 | 100 | 103 | 100 | 108 | -2
Cn1cccc1C(=O)C(=O)Nc1ccc(Cl)cc1 | 88 | 90 | 103 | 79 | 90 | -3
COc1ccc(S(=O)(=O)NCc2ccccn2)cc1NC(=O)c1ccccc1F | 15 | 58 | 87 | ? | 231*[may fluoresce violet] | 8
CCCOc1ccc(CSCCNC(=S)Nc2ccccc2)cc1 | 89 | 96 | 95 | 84 | 94 | 2
CCOC(=O)N1CCC(NC(=O)C(NS(=O)(=O)c2cccc3nsnc23)c2ccccc2)CC1 (stereo not drawn) | ? | 38*[may fluoresce violet] | 129 | ? | 95 | -3
CCn1nnc2cc(C(=O)NCC(c3ccccc3OC)N(C)C)ccc21 (stereo not drawn) | ? | 46*[may fluoresce violet] | 85 | ? | 174 | -16
CCC(=O)N1COC[C@@H]1Cc1ccccc1 | ? | 23*[may fluoresce violet] | 59 | ? | 211*[may fluoresce violet] | -1
O=C(COc1ccccc1)OCc1cc(-c2ccco2)on1 | 88 | 87 | 85 | 81 | 89 | 8
Cc1[nH]c(=O)[nH]c(=O)c1Cc1cccc2ccccc12 | ? | 48*[may fluoresce violet] | 99 | ? | 323*[may fluoresce violet] | 16
SMILES | AGP1-GFP MLPCN | RPL19A TOR yeast | LAP4-GFP MLPCN | CIT2 TOR yeast | MEP2 TOR yeast | VLA-4 inh
COc1cc2nc(N(CCN(C)C)C(=O)c3ccc4ccccc4c3)sc2cc1OC | 108 | 105 | 97 | 114 | 111 | 12
O=C(COC(=O)c1ccc(Br)o1)NCc1cccs1 | 93 | 95 | 97 | 93 | 99 | 3
COc1ccc(OC)c(C(c2c(O)nc(SC)[nH]c2=O)c2c(O)nc(SC)[nH]c2=O)c1 | 101 | 101 | 96 | 103 | 101 | 11
Cc1ccc(NC(=O)c2cc(N3C(=O)CCC3=O)ccc2N2CCOCC2)cc1 | 103 | 97 | 111 | 98 | 98 | 9
CC1(C)CCN2CCC(C)(C)c3c(O)ccc1c32 | 107 | 113 | 164* | 191* | 234* | -222
COc1ccc(CCNC(=O)c2ccc(-c3ccc([N+](=O)[O-])cc3)o2)cc1OC | 21 | 43*[may fluoresce violet] | 93 | ? | 196*[may fluoresce violet] | -47
C=C1SC(Nc2c(C)cccc2C)=NC12CCCCC2 | 19 | 58 | 96 | ? | 651*[may fluoresce violet] | 2
CN(C(=O)CCOc1ccccc1)c1c(N)n(Cc2ccccc2)c(=O)[nH]c1=O | 104 | 94 | 94 | 95 | 100 | 20
CCOc1ccccc1NC(=O)COC(=O)CCOc1cc(C)ccc1C | 108 | 102 | 108 | 111 | 100 | 0
O=C(OC1CCOC1=O)c1ccc(S(=O)(=O)N2CCCCCC2)cc1 (stereo not drawn) | ? | 63 | 74 | ? | 178*[may fluoresce violet] | 4
COc1ccccc1-n1c(SCC(=O)NC2CC2)nc2ccccc2c1=O | 109 | 109 | 107 | 114 | 111 | 7
CC(C)(C)NC(=O)CN(C(=O)CCC(=O)Nc1nccs1)c1ccc(F)cc1 | 85 | 96 | 110 | 116 | 272* | -11
CCOc1cccc(C(=O)Nc2ccc(NC(=O)c3cc4ccccc4o3)c(OC)c2)c1 | 109 | 105 | 87 | 111 | 104 | -9
Cc1cc(C)c2c(CC(=O)NNC(=O)c3ccccc3)coc2c1 | 98 | 106 | 100 | 109 | 103 | 2
CC1=CC(c2ccccc2)n2nc(N3C(=O)C4CC=CCC4C3=O)nc2N1 (stereo not drawn) | . | 44*[may fluoresce violet] | 101 | ? | 448*[may fluoresce violet] | 9
CC(C)[C@H](NS(=O)(=O)c1ccccc1)C(=O)Nc1ccccc1N1CCOCC1 | 97 | 101 | 96 | 90 | 104 | 16
Cc1cccc(N2C(=O)/C(=C\c3ccc(OC(F)F)cc3)c3ccccc3C2=O)c1 | 78 | 86 | 147 | 68 | 93 | 18
CCOc1ccc(OCC(=O)N(C)c2c(N)n(Cc3ccccc3)c(=O)[nH]c2=O)cc1 | ? | 43*[may fluoresce violet] | ? | ? | 119 | -11
CCc1ccc2c(c1)C1(NN=C(c3cccc4ccccc34)S1)C(=O)N2 (stereo not drawn) | 78 | 71 | 168* | 89 | 92 | 8
CC(C)C(C(=O)NCC1CCCO1)N(CC1CCCO1)C(=O)CNS(=O)(=O)c1ccccc1 (stereo not drawn) | 103 | 105 | 96 | 106 | 109 | 1
C=CCOc1ccc(/C=C2\N=C(C)OC2=O)cc1OC | 89 | 105 | 182* | 90 | 93 | 14
